Where “and” joins values, the source holds several entries; their conditions need not be identical. Equal entries are not always repeated. Records with an inconclusive call do not appear. Calls of active or inactive are those of the source. Unless noted, the call rests on the fitted dose curve.

We go through seven compounds from PubChem BioAssay (NCATS).

Test [1] in a line: Validation screen for inhibitors of Lassa infection (AID 463096). Further: on the % scale 0 is the no-effect control and ±100 the full control effect.
The nature of test [2]: Quantitative high throughput screen for delayed death inhibitors of the malarial parasite plastid, 96 hour incubation (AID 488745; active means well fitted curve in the direction sought with a large enough effect; an effect the other way counts as inactive or inconclusive; further: on the % scale 0 is the no-effect control and ±100 the full control effect; nearly all actives have a fitted effect of over 70% in size). The procedure, abridged:
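Luciferase-expressing P. falciparum in erythrocytes (2% hematocrit, 0.1% parasitemia) incubated with compound for 96 h at 37 C, 5% CO2, in RPMI 1640 with 0.5% Albumax. Growth inhibition read as decreased luminescence.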

Test [3] can be described thus: Quantitative high throughput screen for delayed death inhibitors of the malarial parasite plastid, 48 hour incubation (AID 488752; active means well fitted curve in the direction sought with a large enough effect; an effect the other way counts as inactive or inconclusive; further: on the % scale 0 is the no-effect control and ±100 the full control effect; nearly all actives have a fitted effect of over 65% in size). Summed up: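 Erythrocytes infected with firefly luciferase-expressing P. falciparum (2% hematocrit, 0.1% parasitemia) cultured with compound for 48 h at 37 C, 5% CO2, in RPMI 1640/0.5% Albumax. Growth inhibition read as loss of luminescence.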

Test [4] in a line: Inducers of the Endoplasmic Reticulum Stress Response (ERSR) in human glioma: Validation (AID 504836; active means well fitted curve in the direction sought with a large enough effect; an effect the other way counts as inactive or inconclusive; further: 0% is about no effect). The procedure, abridged: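 Stably transfected U87-MG human glioma cells carrying a GRP78-based luminescent sensor were seeded at 1000 cells/well, pin-dosed with compounds and incubated 16 h. Luciferase reagent was then added, and end-point luminescence was read after 10 min at room temperature.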

Test [5] deals with Bile acid receptor (Homo sapiens) (UniProt Q96RI1). Briefly: qHTS assay for small molecule agonists of farnesoid X receptor signaling (AID 588527).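 Further: 0% = vehicle basal and 100% = reference agonist.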 The following applies: HEK293T FXR-UAS-bla, beta-lactamase ratio, 16 h; activation: stronger effect = higher value. The procedure, abridged: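 Agonist-mode beta-lactamase reporter in GeneBLAzer FXR-UAS-bla HEK293T cells, titration up to 92 uM, 16 h exposure at 37 C, CCF4 fluorescence. Response scaled to DMSO (0%) and 100 uM chenodeoxycholic acid (100%), then Hill-fitted for EC50 and efficacy.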
In general terms: qHTS replaces the single test concentration by a dilution series.

The target of test [6] is Peroxisome proliferator-activated receptor delta (Homo sapiens) (UniProt Q03181). Briefly: qHTS assay for small molecule agonists of peroxisome proliferator-activated receptor delta signaling (AID 588534).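 Further: 0% = DMSO basal wells and 100% = positive control agonist at 10 µM.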 Summed up:
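Cells carrying a PPAR-delta beta-lactamase reporter were treated with compounds for 18 h at 37 °C in agonist mode. CCF4 fluorescence was read after 2 h; EC50 and efficacy from Hill fits.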

Test [7] is described as follows: qHTS for Inhibitors of the Functional Ribonucleoprotein Complex (vRNP) of Lassa (LASV) Arenavirus: Viability assay - alamar blue signal for LASV Primary Screen (AID 1347083; calls by dose curve; tested in HEK293 reporter line; further: nearly all actives have a fitted effect of over 80% in size; further: potency means the concentration at half of the fitted maximal effect).
A short description of test [8]: qHTS for Inhibitors of the Functional Ribonucleoprotein Complex (vRNP) of Lymphocytic Choriomeningitis Arenaviruses (LCMV): Viability assay - alamar blue signal for LCMV Primary Screen (AID 1347085; calls by dose curve; tested in HEK293 reporter line; further: nearly all actives have a fitted effect of over 80% in size; further: potency means the concentration at half of the fitted maximal effect).
The nature of test [9]: Cytotoxicity counterscreen for inhibitors of SARS-CoV-2 cell entry (AID 1645845). Further: nearly all actives have a fitted effect of over 50% in size. The procedure, abridged: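 Expi293F/hACE2 cells seeded overnight; cpd pin-transferred in DMSO, 1 h preincubation, + media, 48 h 37 C 5% CO2; ATPLite 1step luminescence; normalized to cells and no cells.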
In general terms: A counterscreen serves to expose hits that act by an unwanted route or on another target.

The nature of test [10]: Primary qHTS for Huh7 cytotoxicity: counterscreen for inhibitors of MERS-S pseudotyped particle cell entry (AID 1479147). The following applies: outcome: dose series up to 57.1 µM unless noted.
A short description of test [11]: Primary qHTS for Vero E6 cytotoxicity: counterscreen for inhibitors of SARS-S pseudo-typed particle cell entry (AID 1479150). The following applies: outcome: dose series up to 57.1 µM unless noted.
Test [12] is described as follows: Primary qHTS to identify inhibitors of SARS-CoV-2 cell entry (AID 1645846). Further: nearly all actives have a fitted effect of over 45% in size. Further: potency means the concentration at half of the fitted maximal effect. As to conditions: activity change, negative = inhibition: at 57.1 µM (top of the series) unless noted. The procedure, abridged:
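Using luciferase-reporting pseudoviruses carrying Wuhan-Hu-1 spike, the screen tracks entry into stably ACE2-expressing cells over 48 hr. Activity is expressed relative to spike particles versus particles lacking any fusion protein.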

Test [13] is described as follows: Primary qHTS for inhibitors of MERS-S pseudo-typed particle cell entry (AID 1479149). Further: on the % scale 0 is the no-effect control and ±100 the full control effect; nearly all actives have a fitted effect of over 60% in size.

Chain of Peroxisome proliferator-activated receptor delta (Homo sapiens) (Q03181 whole entry, looked up): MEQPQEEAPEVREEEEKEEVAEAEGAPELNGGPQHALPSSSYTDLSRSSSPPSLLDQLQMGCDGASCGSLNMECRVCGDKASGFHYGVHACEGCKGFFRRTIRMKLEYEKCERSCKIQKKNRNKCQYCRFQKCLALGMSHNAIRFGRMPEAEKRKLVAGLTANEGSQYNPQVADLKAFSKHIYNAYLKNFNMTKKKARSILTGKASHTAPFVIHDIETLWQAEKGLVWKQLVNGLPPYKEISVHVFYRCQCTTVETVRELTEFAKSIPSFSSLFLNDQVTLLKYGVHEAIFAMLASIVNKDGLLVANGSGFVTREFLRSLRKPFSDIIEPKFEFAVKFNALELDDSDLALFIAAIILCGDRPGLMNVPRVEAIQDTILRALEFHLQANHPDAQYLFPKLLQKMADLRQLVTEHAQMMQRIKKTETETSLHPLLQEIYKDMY
Chain of Bile acid receptor (Homo sapiens) (Q96RI1 whole entry, looked up): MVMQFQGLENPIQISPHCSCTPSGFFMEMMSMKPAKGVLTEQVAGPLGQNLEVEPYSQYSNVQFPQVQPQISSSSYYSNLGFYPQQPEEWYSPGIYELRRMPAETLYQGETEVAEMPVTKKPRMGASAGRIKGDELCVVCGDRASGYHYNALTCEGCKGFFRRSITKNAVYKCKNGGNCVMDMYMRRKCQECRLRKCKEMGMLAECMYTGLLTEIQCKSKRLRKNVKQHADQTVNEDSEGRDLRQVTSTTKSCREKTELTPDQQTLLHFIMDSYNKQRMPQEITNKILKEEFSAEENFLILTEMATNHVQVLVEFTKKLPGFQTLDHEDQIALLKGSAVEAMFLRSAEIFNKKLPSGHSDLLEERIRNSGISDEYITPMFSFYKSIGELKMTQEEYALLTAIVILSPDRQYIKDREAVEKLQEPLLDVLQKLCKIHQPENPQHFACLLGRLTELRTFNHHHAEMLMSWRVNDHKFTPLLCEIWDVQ

Turning to `CC(C)NCC(O)COc1cccc2ccccc12` (centres undefined), the Potency result in [1], in test [2], in test [3], in test [6], in test [7] and in test [8] was “inactive” throughout. Also, the compound was classed as inactive in test [4]. For the same compound, in test [5], the activation was 0.153% (inactive) and 4.79% (inactive).

For the compound `O=C(CC12CC3CC(CC(C3)C1)C2)Nc1cccc2nc(NCCNCCO)ccc12`, the Potency was 21.7 µM (active) in test [7] and 24.3 µM (active) in test [8]. For the same compound, in test [9], the Potency result is “inactive”.

For the compound `Cc1nc2c([nH]1)CCN(C(=O)c1ccc(NC(=O)c3ccccc3-c3ccccc3)cc1)c1ccccc1-2`, the Potency result in [7], in test [8] and in test [9] was “inactive” throughout. Further, the compound was classed as inactive in test [10] and in test [11].

For `Cc1ncc(-c2ccnc(Nc3ccc(S(C)(=O)=O)cc3)n2)n1C(C)C`, the Potency in [7] was 6.85 µM (active); in test [8], 13.7 µM (active). The activity change, negative = inhibition in test [12] was -96.5%.

`CN1CCN2c3ccccc3Cc3ccccc3C2C1` (centres undefined): the Potency entry in [1], in test [7], in test [8] and in test [13] was “inactive” throughout. Further, the call in [4], in test [10] and in [11] was inactive.

For `Cc1cnc(NC(=O)Nc2cc(Br)c(C)cc2OC[C@@H]2CNCCO2)cn1`, the Potency in [7] was 2.43 µM (active); in [8] it was 10.9 µM (active); in test [12] it was 10 µM (active).

For `Nc1nc(N)c(N=O)c(OCC2CCCCC2)n1`, the compound was called inactive in test [4]. Further, the Potency in [7] is 15.3 µM (active); in [8] it was 21.7 µM (active). In addition, the Potency entry in test [9] was “inactive”. Besides, in test [12], the activity change, negative = inhibition is -7.15%.
